In PubChem BioAssay AID1159580 (chemical genetic matrix, 2015):
Screen size: about 5,500 compounds; about 2,000 (36%) were called active. About 18% were inconclusive and are not listed. Rule as the data show it: active = normalized growth mostly below about 0.91 (no sharp cut-off); inconclusive = no clear call, values can overlap the other calls; inactive = mostly above about 0.92. The list shows a part of the results.

Assay: chemical genetic growth profiling, strain panel (AID 1159580);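 also: tested at 20 µM; growth read once vehicle control cultures reached saturation at 30 °C; 1 = growth at the plate median or of vehicle wells; lower values mean less growth of the strain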
Details: growth OD

Measured: normalized growth

CC1(O)/C=C/C=C(\CO)C2CC(C)(C)C2(O)CC1 (stereo unspecified)
inactive: S. cerevisiae deletion strains, locus YAL013W, strain DEP1, stronger effect = lower value 1.02 | S. cerevisiae deletion strains, locus YBR021W, strain FUR4, stronger effect = lower value 1.02 | S. cerevisiae deletion strains, locus YBR229C, strain ROT2, stronger effect = lower value 1.01 | S. cerevisiae deletion strains, locus YCL029C, strain bik1, stronger effect = lower value 1 | S. cerevisiae deletion strains, locus YDL035C, strain GPR1, stronger effect = lower value 1.01 | S. cerevisiae deletion strains, locus YDL074C, strain BRE1, stronger effect = lower value 1.03 | S. cerevisiae deletion strains, locus YDL101C, strain DUN1, stronger effect = lower value 1.02 | S. cerevisiae deletion strains, locus YDL134C, strain PPH21, stronger effect = lower value 1.02 | S. cerevisiae deletion strains, locus YDL185W, strain tfp1, stronger effect = lower value 1 | S. cerevisiae deletion strains, locus YDL192W, strain arf1, stronger effect = lower value 1 | S. cerevisiae deletion strains, locus YDR101C, strain arx1, stronger effect = lower value 0.976 | S. cerevisiae deletion strains, locus YDR150W, strain NUM1, stronger effect = lower value 1.02 | S. cerevisiae deletion strains, locus YDR162C, strain NBP2, stronger effect = lower value 1.04 | S. cerevisiae deletion strains, locus YDR318W, strain mcm21, stronger effect = lower value 0.993 | S. cerevisiae deletion strains, locus YDR388W, stronger effect = lower value 0.998 | S. cerevisiae deletion strains, locus YDR502C, strain sam2, stronger effect = lower value 1.01 | S. cerevisiae deletion strains, locus YEL061C, strain CIN8, stronger effect = lower value 1.01 | S. cerevisiae deletion strains, locus YER110C, stronger effect = lower value 0.998 | S. cerevisiae deletion strains, locus YER155C, strain BEM2, stronger effect = lower value 1 | S. cerevisiae deletion strains, locus YER167W, strain BCK2, stronger effect = lower value 1.02 | S. cerevisiae deletion strains, locus YGL078C, strain dbp3, stronger effect = lower value 1 | S. cerevisiae deletion strains, locus YGL086W, strain mad1, stronger effect = lower value 1 | S. cerevisiae deletion strains, locus YGL248W, strain PDE1, stronger effect = lower value 1.01 | S. cerevisiae deletion strains, locus YGR078C, strain PAC10, stronger effect = lower value 1.02 | S. cerevisiae deletion strains, locus YGR135W, strain pre9, stronger effect = lower value 0.999 | S. cerevisiae deletion strains, locus YGR229C, strain SMI1, stronger effect = lower value 1.02 | S. cerevisiae deletion strains, locus YGR252W, strain gcn5, stronger effect = lower value 0.956 | S. cerevisiae deletion strains, locus YHR030C, strain SLT2, stronger effect = lower value 1 | S. cerevisiae deletion strains, locus YHR079C, strain IRE1 (second series), stronger effect = lower value 1 | S. cerevisiae deletion strains, locus YHR094C, strain hxt1, stronger effect = lower value 1.01 | S. cerevisiae deletion strains, locus YHR129C, strain ARP1, stronger effect = lower value 1.01 | S. cerevisiae deletion strains, locus YHR200W, strain rpn10, stronger effect = lower value 1 | S. cerevisiae deletion strains, locus YIL066C, strain RNR3, stronger effect = lower value 1.01 | S. cerevisiae deletion strains, locus YIL073C, strain SPO22, stronger effect = lower value 1.02 | S. cerevisiae deletion strains, locus YIL125W, strain kgd1, stronger effect = lower value 0.998 | S. cerevisiae deletion strains, locus YIR030C, strain dcg1, stronger effect = lower value 1.01 | S. cerevisiae deletion strains, locus YJL095W, strain BCK1, stronger effect = lower value 1 | S. cerevisiae deletion strains, locus YJL134W, strain LCB3, stronger effect = lower value 1.01 | S. cerevisiae deletion strains, locus YJL168C, strain set2, stronger effect = lower value 1 | S. cerevisiae deletion strains, locus YJL187C, strain SWE1 (second series), stronger effect = lower value 1.02 | S. cerevisiae deletion strains, locus YJR043C, strain POL32, stronger effect = lower value 0.995 | S. cerevisiae deletion strains, locus YJR075W, strain HOC1, stronger effect = lower value 1.01 | S. cerevisiae deletion strains, locus YKL009W, strain mrt4, stronger effect = lower value 0.991 | S. cerevisiae deletion strains, locus YKL068W, stronger effect = lower value 1.01 | S. cerevisiae deletion strains, locus YKL085W, strain MDH1 (second series), stronger effect = lower value 1.02 | S. cerevisiae deletion strains, locus YKL085W, strain MDH1, stronger effect = lower value 1.02 | S. cerevisiae deletion strains, locus YKL190W, strain CNB1, stronger effect = lower value 1.01 | S. cerevisiae deletion strains, locus YKR001C, strain vps1, stronger effect = lower value 1 | S. cerevisiae deletion strains, locus YLR039C, strain RIC1, stronger effect = lower value 0.977 | S. cerevisiae deletion strains, locus YLR058C, strain SHM2, stronger effect = lower value 1.01 | S. cerevisiae deletion strains, locus YLR102C, strain apc9, stronger effect = lower value 1 | S. cerevisiae deletion strains, locus YLR262C, strain YPT6, stronger effect = lower value 1.05 | S. cerevisiae deletion strains, locus YLR268W, strain sec22, stronger effect = lower value 0.986 | S. cerevisiae deletion strains, locus YLR330W, strain CHS5, stronger effect = lower value 1.01 | S. cerevisiae deletion strains, locus YLR342W, strain FKS1 (second series), stronger effect = lower value 1.02 | S. cerevisiae deletion strains, locus YLR371W, strain rom2, stronger effect = lower value 1 | S. cerevisiae deletion strains, locus YLR418C, strain cdc73, stronger effect = lower value 0.989 | S. cerevisiae deletion strains, locus YML016C, strain PPZ1, stronger effect = lower value 1.01 | S. cerevisiae deletion strains, locus YML032C, strain rad52, stronger effect = lower value 0.979 | S. cerevisiae deletion strains, locus YML124C, strain tub3, stronger effect = lower value 1 | S. cerevisiae deletion strains, locus YMR078C, strain ctf18, stronger effect = lower value 1.01 | S. cerevisiae deletion strains, locus YMR223W, strain ubp8, stronger effect = lower value 0.994 | S. cerevisiae deletion strains, locus YMR263W, strain SAP30, stronger effect = lower value 1.02 | S. cerevisiae deletion strains, locus YMR307W, strain GAS1, stronger effect = lower value 1.02 | S. cerevisiae deletion strains, locus YNL067W, strain RPL9B, stronger effect = lower value 1.01 | S. cerevisiae deletion strains, locus YNL128W, strain TEP1, stronger effect = lower value 1.03 | S. cerevisiae deletion strains, locus YNL153C, strain GIM3, stronger effect = lower value 1.02 | S. cerevisiae deletion strains, locus YNL233W, strain BNI4, stronger effect = lower value 1.02 | S. cerevisiae deletion strains, locus YNL250W, strain rad50, stronger effect = lower value 1.02 | S. cerevisiae deletion strains, locus YNL271C, strain bni1, stronger effect = lower value 0.995 | S. cerevisiae deletion strains, locus YNL298W, strain CLA4, stronger effect = lower value 0.993 | S. cerevisiae deletion strains, locus YNL307C, strain MCK1, stronger effect = lower value 0.997 | S. cerevisiae deletion strains, locus YNL322C, strain KRE1, stronger effect = lower value 1.02 | S. cerevisiae deletion strains, locus YNR052C, strain pop2, stronger effect = lower value 0.998 | S. cerevisiae deletion strains, locus YOL006C, strain TOP1, stronger effect = lower value 1.06 | S. cerevisiae deletion strains, locus YOL012C, strain htz1 0.828 | S. cerevisiae deletion strains, locus YOL147C, strain pex11, stronger effect = lower value 1.01 | S. cerevisiae deletion strains, locus YOR061W, strain CKA2, stronger effect = lower value 1.02 | S. cerevisiae deletion strains, locus YOR069W, strain VPS5, stronger effect = lower value 1.01 | S. cerevisiae deletion strains, locus YOR136W, strain idh2, stronger effect = lower value 0.997 | S. cerevisiae deletion strains, locus YOR144C, strain elg1, stronger effect = lower value 0.999 | S. cerevisiae deletion strains, locus YOR184W, strain ser1, stronger effect = lower value 0.994 | S. cerevisiae deletion strains, locus YOR316C, strain cot1, stronger effect = lower value 1 | S. cerevisiae deletion strains, locus YPL055C, strain LGE1, stronger effect = lower value 1.05 | S. cerevisiae deletion strains, locus YPL241C, strain CIN2, stronger effect = lower value 1.02 | S. cerevisiae deletion strains, locus YPR119W, strain clb2, stronger effect = lower value 0.992 | S. cerevisiae deletion strains, locus YPR141C, strain kar3, stronger effect = lower value 1 | S. cerevisiae deletion strains, locus YPR163C, strain tif3, stronger effect = lower value 1 | S. cerevisiae deletion strains, locus YPR167C, strain met16, stronger effect = lower value 1.01 | S. cerevisiae deletion strains, strain wtn01, stronger effect = lower value 0.995 | S. cerevisiae strains, strain wild type, stronger effect = lower value 1.01
